Assay results published in PubChem BioAssay (EPA / NIEHS).
Records with an inconclusive call do not appear. Calls of active or inactive are those of the source. Rule for the calls: active = hit-call score of the fitted dose curve at least 0.9, where 1 is the maximum; inconclusive = response in the unintended direction; inactive = score below 0.9.

Assays:
[1] = target: human Peroxisome Proliferator-activated Receptor alpha (PPARa), PPARA (gene 5465) (UniProt Q07869); assay: ATG_PPARa_TRANS: Attagene TRANS-FACTORIAL HepG2 Assay for human Peroxisome Proliferator-activated Receptor alpha (PPARa) (AID 2283001)
Chain of human Peroxisome Proliferator-activated Receptor alpha (PPARa), PPARA (gene 5465) (Q07869 whole entry, looked up): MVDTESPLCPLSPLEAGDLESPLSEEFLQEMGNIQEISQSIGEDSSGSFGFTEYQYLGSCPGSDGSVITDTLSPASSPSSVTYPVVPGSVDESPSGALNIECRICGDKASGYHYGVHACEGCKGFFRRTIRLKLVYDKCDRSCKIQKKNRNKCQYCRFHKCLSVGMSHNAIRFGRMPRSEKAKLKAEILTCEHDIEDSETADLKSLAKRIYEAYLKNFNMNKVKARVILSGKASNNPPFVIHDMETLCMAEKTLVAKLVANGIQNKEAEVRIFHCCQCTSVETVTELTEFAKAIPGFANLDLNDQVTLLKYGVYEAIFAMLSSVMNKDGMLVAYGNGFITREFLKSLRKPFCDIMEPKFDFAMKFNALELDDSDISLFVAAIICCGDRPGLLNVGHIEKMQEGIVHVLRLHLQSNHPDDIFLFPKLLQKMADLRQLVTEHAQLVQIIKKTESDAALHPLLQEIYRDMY
Procedure, shortened: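 Cells (HepG2) are transfected with multiple reporter transcription units, exposed to chemical for 24 h, then total RNA is reverse-transcribed and amplified. Labelled products are quantified by capillary electrophoresis; induction is referenced to DMSO.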

[2] = target: Peroxisome proliferator-activated receptor gamma (Homo sapiens) (UniProt P37231); assay: ATG_PPARg_TRANS: Attagene TRANS-FACTORIAL HepG2 Assay for human Peroxisome Proliferator-activated Receptor-gamma (PPARg) (AID 2283007)
Chain of Peroxisome proliferator-activated receptor gamma (Homo sapiens) (P37231 whole entry, looked up, the tested form may be a part): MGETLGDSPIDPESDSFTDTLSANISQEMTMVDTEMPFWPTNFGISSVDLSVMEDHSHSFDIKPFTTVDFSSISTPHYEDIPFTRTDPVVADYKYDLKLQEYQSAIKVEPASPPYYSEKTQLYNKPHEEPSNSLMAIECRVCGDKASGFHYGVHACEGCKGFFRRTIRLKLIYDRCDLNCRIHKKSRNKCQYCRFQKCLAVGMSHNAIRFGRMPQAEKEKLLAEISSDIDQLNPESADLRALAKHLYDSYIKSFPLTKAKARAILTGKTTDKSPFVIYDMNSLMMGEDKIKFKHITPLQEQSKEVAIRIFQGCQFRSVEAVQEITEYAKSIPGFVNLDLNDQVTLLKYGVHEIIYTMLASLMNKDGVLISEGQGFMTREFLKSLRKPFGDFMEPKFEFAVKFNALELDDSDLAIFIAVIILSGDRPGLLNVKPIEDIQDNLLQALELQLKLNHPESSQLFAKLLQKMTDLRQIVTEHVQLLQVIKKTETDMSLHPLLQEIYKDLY
Procedure, shortened: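 Read-out: reporter mRNA induction, detected by fluorescence after RT-PCR and capillary electrophoresis. Transiently transfected human HepG2 liver cells carrying a chimeric NR-Gal4 construct were dosed for 24 h; activity was fitted upward relative to DMSO.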

[3] = target: human RAR-related Orphan Receptor gamma (RORg), RORC (gene 6097) (UniProt P51449); assay: ATG_RORg_TRANS: Attagene TRANS-FACTORIAL HepG2 Assay for human RAR-related Orphan Receptor gamma (RORg) (AID 2283011)
Procedure, shortened: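 Transient MRTU transfection of HepG2 (TRANS format, exogenous NR-Gal4 chimera). 24 h dosing. Total RNA → oligo(dT) RT → PCR → 6-FAM labelling → HpaI cut → CE. Gain vs DMSO.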

[4] = target: Retinoic acid receptor RXR-alpha (Homo sapiens) (UniProt P19793); assay: ATG_RXRa_TRANS: Attagene TRANS-FACTORIAL HepG2 Assay for human Retinoid X Receptor alpha (RXRa) (AID 2283012)
Chain of Retinoic acid receptor RXR-alpha (Homo sapiens) (P19793 whole entry, looked up, the tested form may be a part): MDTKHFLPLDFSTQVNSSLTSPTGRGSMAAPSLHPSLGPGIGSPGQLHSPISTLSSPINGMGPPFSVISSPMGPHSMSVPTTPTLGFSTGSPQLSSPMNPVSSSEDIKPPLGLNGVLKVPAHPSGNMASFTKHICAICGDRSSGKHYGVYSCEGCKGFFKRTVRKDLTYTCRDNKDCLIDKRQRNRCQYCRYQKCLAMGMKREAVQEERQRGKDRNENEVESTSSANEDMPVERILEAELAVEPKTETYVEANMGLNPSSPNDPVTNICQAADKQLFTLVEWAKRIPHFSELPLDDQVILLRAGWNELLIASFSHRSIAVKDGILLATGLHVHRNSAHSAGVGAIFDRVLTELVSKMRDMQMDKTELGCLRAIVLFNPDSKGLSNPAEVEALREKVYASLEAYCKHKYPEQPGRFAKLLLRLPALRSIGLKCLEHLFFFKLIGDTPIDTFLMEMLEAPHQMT
Procedure, shortened: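 TRANS format reporting activity of exogenous RXRa-Gal4 chimera in transiently transfected HepG2, 24 h exposure. Reporter transcripts quantified by RT-PCR with capillary electrophoresis, with gain of signal scored relative to DMSO.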

[5] = target: human Retinoid X Receptor beta (RXRb), RXRB (gene 6257) (UniProt P28702); assay: ATG_RXRb_TRANS: Attagene TRANS-FACTORIAL HepG2 Assay for human Retinoid X Receptor beta (RXRb) (AID 2283013)
Chain of human Retinoid X Receptor beta (RXRb), RXRB (gene 6257) (P28702 whole entry, looked up, the tested form may be a part): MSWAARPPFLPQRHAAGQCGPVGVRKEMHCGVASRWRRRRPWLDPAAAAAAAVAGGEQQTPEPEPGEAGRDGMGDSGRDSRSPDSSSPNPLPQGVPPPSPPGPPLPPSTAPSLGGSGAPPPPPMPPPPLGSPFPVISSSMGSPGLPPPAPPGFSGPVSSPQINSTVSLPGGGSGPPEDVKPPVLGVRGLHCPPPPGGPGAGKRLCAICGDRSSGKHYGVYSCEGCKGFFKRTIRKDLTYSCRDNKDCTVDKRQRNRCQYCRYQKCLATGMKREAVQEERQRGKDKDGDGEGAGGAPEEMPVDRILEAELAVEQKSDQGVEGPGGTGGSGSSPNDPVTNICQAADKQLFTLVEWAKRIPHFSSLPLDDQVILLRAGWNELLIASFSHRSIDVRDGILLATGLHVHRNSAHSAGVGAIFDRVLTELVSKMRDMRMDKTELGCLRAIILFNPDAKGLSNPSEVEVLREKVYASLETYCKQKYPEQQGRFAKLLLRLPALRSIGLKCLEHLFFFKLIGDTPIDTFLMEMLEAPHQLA
Procedure, shortened: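 Readout is reporter transcript induction after 24 h dosing. It is measured by RT-PCR of total RNA followed by fluorescent capillary electrophoresis. HepG2 liver cells carry transfected multiple reporter units driven by an exogenous RXRb-Gal4 fusion; activity is relative to DMSO.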

[6] = target: human Peroxisome Proliferator-activated Receptor delta (PPARd), PPARD (gene 5467) (UniProt Q03181); assay: ATG_PPARd_TRANS: Attagene TRANS-FACTORIAL HepG2 Assay for human Peroxisome Proliferator-activated Receptor delta (PPARd) (AID 2283002)
Procedure, shortened: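 Measured quantity: GAL4-UAS reporter transcript induction in HepG2 after 24 h chemical dosing, with NR-Gal4 chimeras supplied by transient transfection. Detection by RT-PCR and capillary electrophoresis; upward fit against DMSO.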

[7] = target: human Retinoic Acid Receptor beta (RARb), RARB (gene 5915) (UniProt P10826); assay: ATG_RARb_TRANS: Attagene TRANS-FACTORIAL HepG2 Assay for human Retinoic Acid Receptor beta (AID 2283004)
Chain of human Retinoic Acid Receptor beta (RARb), RARB (gene 5915) (P10826 whole entry, looked up, the tested form may be a part): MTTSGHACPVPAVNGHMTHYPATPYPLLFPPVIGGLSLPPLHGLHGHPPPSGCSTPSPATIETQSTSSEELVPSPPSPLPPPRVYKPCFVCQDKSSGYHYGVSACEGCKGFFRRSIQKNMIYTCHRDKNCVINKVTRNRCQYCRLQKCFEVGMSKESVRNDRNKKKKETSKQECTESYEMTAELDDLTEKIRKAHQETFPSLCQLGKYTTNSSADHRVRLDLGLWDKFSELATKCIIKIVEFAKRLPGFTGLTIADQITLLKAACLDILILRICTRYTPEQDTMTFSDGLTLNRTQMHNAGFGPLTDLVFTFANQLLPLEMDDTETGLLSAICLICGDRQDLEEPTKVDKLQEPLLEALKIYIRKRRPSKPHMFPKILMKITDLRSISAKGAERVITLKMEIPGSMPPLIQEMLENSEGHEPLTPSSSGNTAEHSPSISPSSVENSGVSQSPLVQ
Procedure, shortened: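 Readout is reporter mRNA induction: RNA reverse-transcribed, PCR-amplified, FAM-labelled, HpaI-cut and resolved by capillary electrophoresis. Transiently transfected HepG2 cells carrying exogenous NR–Gal4 chimeras were dosed for 24 h; activity fitted upward relative to DMSO.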

[8] = target: Retinoic acid receptor alpha (Homo sapiens) (UniProt P10276); assay: ATG_RARa_TRANS: Attagene TRANS-FACTORIAL HepG2 Assay for human Retinoic Acid Receptor alpha (RARa) (AID 2283005)
Chain of Retinoic acid receptor alpha (Homo sapiens) (P10276 whole entry, looked up, the tested form may be a part): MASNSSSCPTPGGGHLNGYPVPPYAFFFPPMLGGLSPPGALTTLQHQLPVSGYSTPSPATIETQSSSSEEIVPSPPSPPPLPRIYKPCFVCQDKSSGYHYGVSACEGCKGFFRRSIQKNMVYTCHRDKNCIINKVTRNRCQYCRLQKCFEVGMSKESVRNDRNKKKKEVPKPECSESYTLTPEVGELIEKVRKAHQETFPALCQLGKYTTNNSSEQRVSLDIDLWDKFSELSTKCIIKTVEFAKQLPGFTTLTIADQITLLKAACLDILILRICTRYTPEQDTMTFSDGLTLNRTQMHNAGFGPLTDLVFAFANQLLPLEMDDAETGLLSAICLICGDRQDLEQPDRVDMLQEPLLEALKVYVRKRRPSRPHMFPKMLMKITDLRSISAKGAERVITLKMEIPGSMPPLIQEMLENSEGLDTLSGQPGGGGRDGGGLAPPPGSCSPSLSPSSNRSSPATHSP
Procedure, shortened: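 HepG2 cells transiently transfected with multiple reporter units expressing chimeric RARα-GAL4 fusion, with GAL4-UAS-driven reporters. After 24 h compound exposure, reporter mRNA induction quantified by RT-PCR and capillary electrophoresis with fluorescent labeling; gain-of-signal fitted relative to DMSO control.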

[9] = target: human Retinoic Acid Receptor gamma (RARg), RARG (gene 5916) (UniProt P13631); assay: ATG_RARg_TRANS: Attagene TRANS-FACTORIAL HepG2 Assay for human Retinoic Acid Receptor gamma (RARg) (AID 2283009)
Chain of human Retinoic Acid Receptor gamma (RARg), RARG (gene 5916) (P13631 whole entry, looked up, the tested form may be a part): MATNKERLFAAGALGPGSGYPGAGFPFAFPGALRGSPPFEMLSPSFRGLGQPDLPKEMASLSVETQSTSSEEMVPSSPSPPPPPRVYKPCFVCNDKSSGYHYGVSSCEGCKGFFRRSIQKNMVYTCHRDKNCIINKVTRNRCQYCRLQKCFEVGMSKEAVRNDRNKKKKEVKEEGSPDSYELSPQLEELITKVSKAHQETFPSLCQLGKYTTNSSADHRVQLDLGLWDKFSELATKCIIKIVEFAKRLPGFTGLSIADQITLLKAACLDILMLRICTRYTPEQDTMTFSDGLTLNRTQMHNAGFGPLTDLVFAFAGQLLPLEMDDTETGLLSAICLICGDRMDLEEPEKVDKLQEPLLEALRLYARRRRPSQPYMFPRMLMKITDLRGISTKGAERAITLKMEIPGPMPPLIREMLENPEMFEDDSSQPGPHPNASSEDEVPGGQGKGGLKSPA
Procedure, shortened: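 Transactivation of exogenous RARg-Gal4 fusion measured as reporter transcript induction after 24 h in transfected HepG2 cells. RNA reverse-transcribed, amplified, fluorescently labeled and resolved by capillary electrophoresis; increase relative to DMSO.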

[10] = target: human RAR-related Orphan Receptor beta (RORb), RORB (gene 6096) (UniProt Q92753); assay: ATG_RORb_TRANS: Attagene TRANS-FACTORIAL HepG2 Assay for human RAR-related Orphan Receptor beta (RORb) (AID 2283010)
Chain of human RAR-related Orphan Receptor beta (RORb), RORB (gene 6096) (Q92753 whole entry, looked up, the tested form may be a part): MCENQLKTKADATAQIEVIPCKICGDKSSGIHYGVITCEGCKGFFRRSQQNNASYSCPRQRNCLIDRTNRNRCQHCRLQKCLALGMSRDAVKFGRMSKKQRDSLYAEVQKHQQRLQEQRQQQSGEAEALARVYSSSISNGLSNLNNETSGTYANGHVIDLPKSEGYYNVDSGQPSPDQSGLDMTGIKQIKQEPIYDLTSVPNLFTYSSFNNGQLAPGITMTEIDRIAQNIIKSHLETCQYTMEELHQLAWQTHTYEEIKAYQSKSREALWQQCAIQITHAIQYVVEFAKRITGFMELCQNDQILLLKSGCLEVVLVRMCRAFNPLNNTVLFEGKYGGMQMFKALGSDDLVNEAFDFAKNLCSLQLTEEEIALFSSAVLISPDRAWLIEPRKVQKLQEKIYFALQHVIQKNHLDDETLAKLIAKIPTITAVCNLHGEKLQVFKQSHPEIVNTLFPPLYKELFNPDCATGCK
Procedure, shortened: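 Read-out is reporter mRNA induction, quantified by RT-PCR with fluorescent capillary electrophoresis, 24 h post-dose in transiently transfected HepG2 expressing exogenous NR-Gal4 chimera. Activity fitted upward versus DMSO.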

[11] = target: human Thyroid Receptor alpha (THRa1), THRA (gene 7067) (UniProt P10827); assay: ATG_THRa1_TRANS: Attagene TRANS-FACTORIAL HepG2 Assay for human Thyroid Receptor alpha (THRa1) (AID 2283014)
Chain of human Thyroid Receptor alpha (THRa1), THRA (gene 7067) (P10827 whole entry, looked up, the tested form may be a part): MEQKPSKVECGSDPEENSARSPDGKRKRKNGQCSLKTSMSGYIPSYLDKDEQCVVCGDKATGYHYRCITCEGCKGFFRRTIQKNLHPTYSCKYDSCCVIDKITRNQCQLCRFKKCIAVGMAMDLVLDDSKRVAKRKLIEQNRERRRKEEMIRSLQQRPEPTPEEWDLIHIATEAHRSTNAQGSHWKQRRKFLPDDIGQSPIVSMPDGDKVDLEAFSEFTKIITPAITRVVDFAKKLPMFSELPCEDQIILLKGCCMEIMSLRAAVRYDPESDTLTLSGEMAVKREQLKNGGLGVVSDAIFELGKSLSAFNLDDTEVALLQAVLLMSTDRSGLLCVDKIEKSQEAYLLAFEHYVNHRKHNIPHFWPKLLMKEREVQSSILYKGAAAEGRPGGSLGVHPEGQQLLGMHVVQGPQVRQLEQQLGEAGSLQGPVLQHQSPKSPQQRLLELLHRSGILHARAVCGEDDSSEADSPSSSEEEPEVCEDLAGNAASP
Procedure, shortened: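 Transient HepG2 transfection, NR-Gal4 chimera driving GAL4-UAS reporters; 24 h compound exposure; total RNA, oligo(dT) RT, PCR, fluorescent primer extension, capillary electrophoresis. Upward direction vs DMSO control.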

[12] = target: Nuclear receptor subfamily 1 group I member 2 (Homo sapiens) (UniProt O75469); assay: ATG_PXR_TRANS: Attagene TRANS-FACTORIAL HepG2 Assay for human Pregnane X Receptor (PXR) (AID 2283008)
Chain of Nuclear receptor subfamily 1 group I member 2 (Homo sapiens) (O75469 whole entry, looked up, the tested form may be a part): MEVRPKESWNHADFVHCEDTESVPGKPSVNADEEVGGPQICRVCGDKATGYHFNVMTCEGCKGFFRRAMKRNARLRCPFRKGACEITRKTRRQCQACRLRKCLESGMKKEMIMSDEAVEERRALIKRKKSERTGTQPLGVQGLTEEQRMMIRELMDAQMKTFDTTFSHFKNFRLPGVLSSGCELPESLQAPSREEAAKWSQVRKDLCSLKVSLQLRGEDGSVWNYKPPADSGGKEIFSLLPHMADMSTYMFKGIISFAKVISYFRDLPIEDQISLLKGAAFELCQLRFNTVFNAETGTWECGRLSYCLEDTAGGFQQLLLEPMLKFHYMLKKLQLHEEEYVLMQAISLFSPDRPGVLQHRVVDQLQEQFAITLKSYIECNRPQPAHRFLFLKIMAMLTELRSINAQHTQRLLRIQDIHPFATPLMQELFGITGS
Procedure, shortened: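 Trans-factorial format: exogenous NR-Gal4 fusion activity, not endogenous factor, in transfected human HepG2 liver cells. After 24 h dosing, RNA isolated, reverse-transcribed, amplified and resolved by capillary electrophoresis; induction scored versus DMSO.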

Measured: AC50

CCCc1ccc(O)cc1
inactive: [1] | [2] | [3] | [4] | [5]

[Cu+]
not listed: [1] | [5] | [12]
inactive: all other assays above

O=C(O)CS
inactive: [1] | [9] | [10]

O=S(=O)(O)c1cc(S(=O)(=O)O)c2c(N=Nc3ccccc3)c(O)ccc2c1
inactive: [1] | [12] | [10] | [4] | [11]

Cc1cc(O)c2c(c1)C(=O)c1cc(O)cc(O)c1C2=O
active: [2] 9.51 µM | [12] 6.34 µM | [11] 12.6 µM
not listed: [1] | [3] | [5]
inactive: all other assays above

CCCC(O)C(CC)CO (stereo not drawn)
inactive: [6]

CCCCCCCCOS(=O)(=O)O
active: [2] 47.6 µM | [5] 100 µM
inactive: [1] | [3] | [4]

CC(=O)c1cccnc1
inactive: [1] | [11]

C[C@H](CCC(=O)O)[C@H]1CC[C@H]2[C@@H]3CC[C@@H]4C[C@H](O)CC[C@]4(C)[C@H]3CC[C@]12C
active: [6] 54.1 µM | [2] 29.1 µM | [12] 8.67 µM
inactive: [10] | [3] | [4]

CC1(C)CC(N)CC(C)(CN)C1 (stereo not drawn)
inactive: [1] | [2] | [9] | [10] | [3] | [4] | [5]

[Cl][Dy]([Cl])[Cl]
inactive: [1] | [12] | [4] | [5] | [11]

NC(=O)NC(N)=O
inactive: [6] | [7] | [12] | [9] | [4] | [5]

CC1COC(=O)O1 (stereo not drawn)
inactive: [1] | [2] | [11]

c1ccc(Cc2ccccc2)cc1
inactive: [1] | [2] | [10] | [4] | [5] | [11]

S=c1[nH][nH]c(=S)s1
inactive: [1] | [12] | [3] | [4] | [5] | [11]

C=C(C)C(=O)OCCN(C)C
inactive: [1] | [2] | [9]

CC(O)CNCC(C)O (stereo not drawn)
inactive: [6] | [2] | [12] | [10] | [3] | [4] | [5]

CC/C=C\CCOC(=O)C(C)C
inactive: [6] | [8] | [2] | [10] | [5] | [11]

O=S1(=O)CC=CC1
inactive: [1] | [10] | [4]

Cc1cc(N)n(-c2ccccc2)n1
inactive: [6] | [2] | [12] | [10] | [3] | [5] | [11]

COC(=O)c1cccc(C(=O)OC)c1
inactive: [1] | [2] | [9] | [10] | [3] | [5]

CCC(C)(C)c1cc(O)c(C(C)(C)CC)cc1O
inactive: [6] | [2] | [4] | [11]
active: [12] 7.37 µM | [5] 59.9 µM

CC(=O)C1=C(C)[C@@H]2C[C@@]3(C1)[C@H](C)CC[C@H]3C2(C)C
active: [2] 100 µM | [5] 21.4 µM
inactive: [6] | [4] | [11]

CCC(=O)OC(C)(C)C1CC=C(C)CC1 (stereo not drawn)
inactive: [6] | [2] | [10] | [4] | [5]
active: [12] 33.1 µM

CC(=O)N(C)C
inactive: [6] | [12]

CCCCCCCCCCOC(=O)c1ccccc1C(=O)OCCCCCCCC
inactive: [6] | [2] | [12] | [11]

COc1ccc(N)c(C)c1
active: [11] 73.2 µM
inactive: [6] | [12] | [4] | [5]

C1CCCNCC1
inactive: [6] | [2] | [11]

CCC(C)(C)C1CCC(=O)CC1
inactive: [7] | [8] | [2] | [9] | [3] | [4]
active: [12] 15.3 µM | [5] 50.6 µM

FC(F)(F)c1ccc(Cl)c(Cl)c1
inactive: [6] | [10] | [4]

C=C1CC[C@H]2O[C@]2(C)CC[C@@H]2[C@@H]1CC2(C)C
inactive: [6] | [2] | [10] | [4] | [11]
active: [5] 100 µM

CCCCCCCCOC(C)=O
inactive: [6] | [2] | [4] | [5] | [11]

CC/C=C\C#N
inactive: [6] | [2] | [12] | [11]

NC(=O)c1cccnc1
inactive: [6] | [2] | [4] | [11]

O=C1OCc2ccccc21
inactive: [6] | [4]

Cc1cccc(O)c1
inactive: [6] | [2] | [10] | [3]

Brc1cc(Br)cc(Br)c1
active: [5] 59.7 µM
inactive: [6] | [2] | [12] | [3] | [4] | [11]

CC(=O)OC/C=C(C)/C=C/C=C(C)/C=C/C1=C(C)CCCC1(C)C
active: [2] 27.3 µM
inactive: [6] | [4]

COc1ccccc1O
inactive: [6] | [2] | [12] | [10] | [11]

CCC(C)(CCCC(C)C)OC(C)=O (stereo not drawn)
inactive: [6] | [2] | [12] | [10] | [4]
active: [5] 64.8 µM

CC1(C)CC(=O)CC(C)(C)N1
inactive: [6] | [2] | [3]

c1coc(CNc2ncnc3nc[nH]c23)c1
inactive: [6] | [2] | [10] | [3] | [4] | [11]

O=C1CCC(=O)N1
inactive: [6] | [3] | [4] | [11]

O=c1cc(-c2ccc(O)cc2)oc2cc(O)cc(O)c12
active: [2] 18.2 µM
inactive: [6] | [9] | [4] | [5] | [11]

C=CC(=O)OCCCCCC
inactive: [6] | [12] | [4] | [11]

CC(C)COC(=O)c1ccccc1O
inactive: [6] | [2] | [12] | [3] | [4] | [5] | [11]
